Hits are enriched below; roughly 5.4% of the tested compounds scored in any of these assays.
IMPase Li inh: IMPase inhibition in cells with lithium potentiation. 210,000 tested, 0.35% active. AID 1457. Potency, µM (doses to about 59.4 µM), for inactives: at the top dose activity, negative = IMPase inhibition, hits mostly inhibitors. CHO-M1 cells, IP1 TR-FRET (IP-One), carbachol + lithium;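 note: IP1 builds up when IMPase is blocked and the TR-FRET signal falls; potency is the fitted concentration of half-maximal effect; plate controls were basal vehicle for no effect and high inhibitor control for full effect; nearly all actives have a fitted effect of over 50% in size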
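Readout is a homogeneous TR-FRET IP1 immunoassay (Ex 320, Em 665 and 620), where raised cytosolic IP1 lowers signal. Cells were CHO-M1 treated 30 min at 37C with test compounds plus a little lithium; AC50 values came from Hill-equation fitting.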
PNC assembly inh: perinucleolar compartment assembly inhibition; PC3M PTB-GFP, PNC prevalence imaging, 16 h; hits give low values; activity change (PNC), negative = inhibition, % at 10 µM; 140,000 tested, 3.1% active; AID 2417;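 active = readout at or below -70, meaning at least 70% loss of cells showing the perinucleolar compartment, a nuclear body marking cancer cells; inconclusive = readout between -30 and a set limit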;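 note: plate controls were DMSO wells for no effect and camptothecin positive control wells for full effect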
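Read-out is percentage of cells bearing a perinucleolar compartment, from automated 20x imaging of fixed, Hoechst-stained PC3M PTB-GFP cells. Cells were seeded 4 h, then exposed 16 h to compound (23 nl of library stock) in duplicate plates.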
HPGD inh: inhibitors of human 15-hydroxyprostaglandin dehydrogenase (HPGD) | P15428 | purified HPGD, NADH fluorescence kinetic, PGE2 substrate | Potency, µM, for inactives: top-dose activity change, negative = inhibition, hits mostly inhibitors | 150,000 tested, 4.3% active; active = well fitted inhibition curve with a large enough effect, not every such curve was filed as active; inconclusive = small, poorly fitted or top-dose-only effect, or another doubt; inactive = no such curve, though single readings can be large or run the other way; note: potency is the fitted concentration of half-maximal effect
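NADH formation kinetics: reaction with 30 uM PGE2 and 1 mM NAD+ (final), 20 nM enzyme, Tris-HCl pH 8 with Tween 20, after 15 min compound preincubation at room temperature. Fluorescence change, last versus first of five reads.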
IMPase cell inh: membrane-permeable compound that blocks inositol monophosphatase. P97697. CHO-M1 cells, IP1 accumulation, HTRF TR-FRET ratio. inhibition (IP1 accumulation), % at 46.1 µM. 120,000 tested, under 10 active. AID 901; active = well fitted curve in the direction sought with a large enough effect in the signal ratio, not every such curve was filed as active; inconclusive = small, poorly fitted or top-dose-only effect, or a change in a side signal; inactive = no such curve, though single readings can be large or run the other way; the % refers to the signal ratio;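 note: cells stimulated with carbachol in lithium chloride buffer; plate controls were DMSO basal wells for no effect and reference inhibitor wells for full effect; higher means more IMPase inhibition seen as more IP1 and lower FRET ratio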
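The IP-One HTRF competitive assay in carbachol-stimulated CHO-M1 cells quantifies cellular IP1. Compounds spanned up to 46 uM final, and activity is expressed as AC50 from concentration-response fits of the ratio and donor data.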
12-hLO inh: 12-hLO (ALOX12) enzyme inhibition | 150,000 tested, 0.12% active | Potency, µM (series often up to 57.1 µM), inactives show at the highest dose activity change, negative = inhibition, usual class: inhibitors | purified 12-hLO, xylenol orange hydroperoxide absorbance | P18054; note: potency is the fitted concentration of half-maximal effect; nearly all actives have a fitted effect of over 55% in size
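Purified human 12hLO (150 nM final) was preincubated with compounds for 15 min at room temperature in 25 mM Hepes pH 7.0, 0.01% Triton X-100, then reacted with 40 uM arachidonic acid for 30 min. Hydroperoxide was detected with ferrous iron/xylenol orange.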
ALOX15B inhib: inhibitors of human 15-lipoxygenase 2 (ALOX15B); O15296; Potency, µM (highest dose often 57.1 µM), without a hit: top-dose activity change, negative = inhibition, most hits filed as inhibitors; 110,000 tested, 0.56% active; purified 15hLO-2, xylenol orange hydroperoxide absorbance; note: potency is the fitted concentration of half-maximal effect; nearly all actives have a fitted effect of over 60% in size
Target sequence (O15296 whole entry, looked up): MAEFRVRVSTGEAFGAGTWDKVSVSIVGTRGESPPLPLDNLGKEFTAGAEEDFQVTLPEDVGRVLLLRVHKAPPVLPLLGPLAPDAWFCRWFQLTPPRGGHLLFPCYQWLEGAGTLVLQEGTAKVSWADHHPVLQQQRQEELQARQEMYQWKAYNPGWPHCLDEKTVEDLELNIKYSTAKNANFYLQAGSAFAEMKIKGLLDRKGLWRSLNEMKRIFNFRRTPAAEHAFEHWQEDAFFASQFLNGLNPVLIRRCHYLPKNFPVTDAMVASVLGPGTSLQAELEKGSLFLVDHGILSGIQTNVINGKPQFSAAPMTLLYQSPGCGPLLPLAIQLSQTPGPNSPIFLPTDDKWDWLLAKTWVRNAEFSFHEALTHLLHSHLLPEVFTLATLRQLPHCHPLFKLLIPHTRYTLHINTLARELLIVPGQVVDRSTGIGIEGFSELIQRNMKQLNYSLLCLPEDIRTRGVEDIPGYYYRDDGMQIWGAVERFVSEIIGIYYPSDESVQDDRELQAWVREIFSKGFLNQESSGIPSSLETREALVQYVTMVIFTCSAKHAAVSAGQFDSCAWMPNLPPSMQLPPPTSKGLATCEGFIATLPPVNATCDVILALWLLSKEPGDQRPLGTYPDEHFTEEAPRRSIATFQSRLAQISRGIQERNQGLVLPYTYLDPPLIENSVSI
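Screening format was qHTS against 50 nM purified 15hLO-2 in Hepes pH 7.5 with detergent. Activity follows hydroperoxide formation from 45 uM arachidonic acid, measured as 573:405 nm absorbance ratio of the ferric-xylenol orange complex.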
An asterisk follows results filed as active; ? = inconclusive; nt = no result shown; ! = a repeat was not active; [ ] = another dose, or the depositor's remark. Unless noted, calls come from the whole dose curve; as a rule, active = well fitted curve in the direction sought with a large enough effect; inconclusive = small, poorly fitted or top-dose-only effect, or another doubt; inactive = no such curve, though single readings can be large; an effect the other way counts as inactive or inconclusive. Unless noted, % is set by controls: 0 for no effect and ±100 for the full control effect.

SMILES	IMPase Li inh	PNC assembly inh	HPGD inh	IMPase cell inh	12-hLO inh	ALOX15B inhib
COc1ccc(N2C(=O)CSC2c2cccs2)cc1 (centres undefined)	7%	-114*	-5%	nt	0%	nt
Nc1sc2c(c1C(=O)c1ccccc1)CCCC2	-5%[38.3 µM]	6	?	-4	-21%	?
CCOc1cc(/C=N/NC(N)=O)cc(Br)c1OCc1ccccc1F	1%	-92*	0%	nt	1%	nt
CC(=O)Nn1cc2c(c1-c1ccccc1)c(=O)n(C)c(=O)n2C	-7%[38.3 µM]	-138*	?	-5	-3%	-13%
C=C1C2CC[C@@]3(C)C(c4ccoc4)OC(=O)C[C@@]13OC1CC(OC(C)=O)C(C)(C)C(CC(=O)OC)[C@@]12C (some centres undefined)	1%	nt	-3%	nt	-11%	-20%
CCCOC1(C(F)(F)F)NC(=O)N(c2ccc(Cl)cc2)C1=O (centres undefined)	nt	nt	nt	-5	nt	nt
O=C(CCc1c[nH]c2ccccc12)NCC1CCCO1 (centres undefined)	10%[38.3 µM]	?	14µM*	4	-2%	-5%
CC(C)(C)C1=Nn2c(nnc2-c2n[nH]c3c2CCC3)SC1	-1%[38.3 µM]	?	16µM*	-5	5%	8%[2.29 µM]
O=C(NC(Nc1nc2ccc([N+](=O)[O-])cc2s1)(C(F)(F)F)C(F)(F)F)c1cccnc1	16%	-17	-23%	6	-4%	nt
CCCCc1cc(=O)oc2c(CN3CCCC3)c(O)c(Cl)cc12	10µM*	18	?	?	-16%	2%
CCOC(=O)c1c(C)n(OCc2ccccc2)c2ccc3c(no[n+]3[O-])c12	30%[38.3 µM]	-80*	-17%	10	6%	-3%
CCOc1ccc(NC(=O)C2CC(=O)NC(=Nc3ccc(Cl)c(Cl)c3)S2)cc1 (centres undefined)	nt	nt	nt	1	nt	nt
CCCC(=O)Nc1ccc2nc(SCC(=O)N3CCCC3)sc2c1	7%	nt	nt	nt	nt	nt
CCc1cc(=O)oc2cc3occ(-c4ccc(OC)c(F)c4)c3cc12	12%	-93*	?	-3	-2%	nt
O=C(NCc1ccncc1)C1COc2ccccc2O1 (centres undefined)	-1%[38.3 µM]	-16	-1%	2	-2%	-10%
O=S(=O)(NC1CCCCC1)c1ccc(Cl)s1	23%[38.3 µM]	1	?	12	4%	-4%
COC(=O)C1=C(C(=O)OC)[C@@H]2N(Cc3ccccc3)c3ccccc3[C@@]23C[C@@H](C(=O)OC)N(S(=O)(=O)c2ccc4c(c2)OCCN4C)C3=N1	10%	nt	-7%	nt	4%[11.4 µM]	nt
CC1CCN(CCCOc2ccc(Br)cc2Cl)CC1	13%	nt	nt	nt	nt	nt
CN(CCO)C(=O)CCC(=O)Nc1ccc(S(N)(=O)=O)cc1	-25%[38.3 µM]	-127*	-8%	-6	1%	-3%
N[C@@H](CSCc1ccc(I)cc1)C(=O)O	-1%	nt	-4%	nt	0%[11.4 µM]	-3%[11.4 µM]
Cc1cc2oc(=O)cc(-c3ccccc3)c2c(C)c1-c1sccc1C=O	13%	nt	40µM*	nt	-4%[0.00818 µM]	?
FC(F)(F)c1cc(-c2ccco2)nc(NCc2ccco2)n1	2%	-10	-5%	?	-9%	nt
CCN(Cc1ccccc1)C(=O)CCS(=O)(=O)c1cc(Br)cc2c1N(C(=O)C1CC1)CC2	nt	nt	nt	-1	nt	nt
Cc1ccc(/C=C/C(=O)Nc2nccs2)o1	-1%	-18	25µM*	nt	-1%	nt
Cc1nc(SCC(=O)NCCc2ccccc2)c2oc3ccccc3c2n1	6.3µM*	-100*	-20%	0	7%	0%
SMILES	IMPase Li inh	PNC assembly inh	HPGD inh	IMPase cell inh	12-hLO inh	ALOX15B inhib
O=C(COC(=O)c1ccncc1)c1ccc(Br)cc1	-2%	nt	nt	nt	nt	nt
O=c1cc(CNc2cc(Cl)ccc2Cl)nc2sccn12	-3%	-113*	-27%	nt	-1%	nt
Cc1ccc(S(=O)(=O)N2CCCC2C(=O)OCc2ccco2)cc1 (centres undefined)	19%[38.3 µM]	-108*	-14%	18	-16%	?
Cc1cc(C(=O)NCCc2ccc(S(=O)(=O)NC(=O)NN3CCCCCC3)cc2)no1	0%	nt	-2%	nt	-3%[0.00818 µM]	-10%[0.0915 µM]
COc1cccc(/C=c2\sc3nc(-c4cccs4)nn3c2=O)c1OC	4%[38.3 µM]	?	14µM*	7	-8%	-10%
O=C(NC(=S)Nc1ccc(N2CCOCC2)c(Cl)c1)C(c1ccccc1)c1ccccc1	0%[38.3 µM]	?	-18%	6	?	13µM*
Cc1ccccc1C(=O)NC(=S)NCC1CCCO1 (centres undefined)	14%[38.3 µM]	-105*	-7%	7	-10%	?
CCCCc1nc2c(c3c1C[C@H](C)OC3)CN(S(=O)(=O)c1c(C)noc1C)CC2	4%	nt	-9%	nt	-2%[11.4 µM]	nt
CC(=O)c1c(C)oc2ccc(N(C(=O)Oc3ccccc3)S(=O)(=O)c3ccc(C(C)(C)C)cc3)cc12	nt	nt	nt	-5	nt	nt
Cc1ccc2c(Cl)c(C(=O)NCC3CCCO3)sc2c1 (centres undefined)	1%[38.3 µM]	35	14µM*	-1	-4%	-14%
COc1ccc(Nc2nc3ccccc3n3c(N)nnc23)cc1	nt	nt	nt	-7	nt	nt
O=C(CSc1ncn(-c2ccccc2)n1)Nc1ccc2c(c1)OCCO2	0%[38.3 µM]	-86*	-12%	7	-2%	-16%
CC1(C)Cn2c(nnc2-c2cccc(O)c2)S1	11%[38.3 µM]	39	16µM*	2	-6%	-16%
CCN(CC)CCNC(=O)CCn1c(=S)[nH]c2cc3c(cc2c1=O)OCO3	27%[38.3 µM]	-1	-15%	2	1%	1%
CCCSc1ncnc2sc(C)c(C)c12	4%	nt	nt	nt	nt	nt
CCc1cccc(C)c1NC(=O)c1cccc(C(=O)Nc2c(C)cccc2CC)c1	nt	nt	nt	2	nt	nt
Oc1ccccc1-c1cc(-c2ccco2)[nH]n1	19%[38.3 µM]	24	?	-2	-27%	-2%
CN(c1ccccc1)c1ccc(/C=C/[N+](=O)[O-])cc1	17%	7	32µM*	nt	-3%	nt
Oc1ccccc1-c1cc(-c2cccc(F)c2)n[nH]1	3%[38.3 µM]	?	-29%	8	?	-1%
O=C(CCN1C(=O)c2ccccc2C1=O)Nc1sc2c(c1C(=O)NCc1ccco1)CCCC2	-7%[38.3 µM]	-114*	-13%	7	-9%	-14%
Nc1c(C(=O)Nc2ccccc2Br)sc2nc(-c3cccs3)ccc12	nt	nt	nt	-5	nt	nt

Screening data deposited in PubChem BioAssay by National Center for Advancing Translational Sciences (NCATS).
